Laboratory results published in the supplement of paper PMC10849652.
For part of these data: Of roughly 7,900 targets only a part is listed; those with a hit were picked by preference. For part of these data: About 0.6% of all pairs of compound and target were hits. For part of these data: Targets with a hit are over-represented here; the source holds about 8,800 in all. For part of these data: About 0.5% of all pairs of compound and target were hits.

Assays:
[1] = compound: C1=CC=C(C=C1)[C@H](COC2=CC3=C(C=C2)NC(=O)N3)NC(=O)C4=CC=CN(C4=O)CC5=CC(=C(C=C5)F)F; assay: log2 fold change, soluble protein after heating vs DMSO (PISA); higher = thermal stabilisation; K562 cells, 10 uM, 30 min; active = over 0.2 and 3.5 SD of the protein, either way, in both replicates (recomputed)
Procedure, shortened: (§1)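 K562 cells at 2×10^6 cells/mL were given 10 μM compound for 30 min. Aliquots then went through 3 min of heating across 48°C-58°C, were pooled, and were extracted in PBS with 0.5% NP-40 at 4°C, and the supernatant after 21,000xg for 90 min was quantified by TMTpro 16plex LC-MS/MS with channel sums equalised. Thermal stability relative to control samples, from duplicates, is given as log2 fold change.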

[2] = compound: CC1=C(SC2=C1C(=N[C@H](C3=NN=C(N32)C)CC(=O)N)C4=CC=C(C=C4)Cl)C; assay: as above
Procedure, shortened: as §1

[3] = compound: CC1=C2C(=CC=C1)N=C(N(C2=O)C3=CC=CC=C3C)CN4C=NC5=C(N=CN=C54)N; assay: as above
Procedure, shortened: as §1

[4] = compound: Cc1sc2c(c1C)C(c1ccc(Cl)cc1)=N[C@@H](CC(=O)OC(C)(C)C)c1nnc(C)n1-2; assay: as above
Procedure, shortened: as §1

[5] = compound: c1ccc([C@@H]2C[C@H]2NC2CCNCC2)cc1; assay: as above
Procedure, shortened: as §1

[6] = compound: C1=CC=C(C=C1)[C@H](COC2=CC3=C(C=C2)NC(=O)N3)NC(=O)C4=CC=CN(C4=O)CC5=CC(=C(C=C5)F)F; assay: log2 fold change, soluble protein after heating vs DMSO (PISA); higher = thermal stabilisation; K562 lysate, 10 uM; active = over 0.2 and 3.5 SD of the protein, either way, in both replicates (recomputed)
Procedure, shortened: (§2)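 Log-two fold change in thermal stability relative to solvent controls is reported from duplicates. For each sample, crude K562 extract from dounce-homogenised pellets in PBS pH 7.4 with 1 mM MgCl2, at 1 mg/mL protein, was treated with 10 μM compound for 30 min. Aliquots heated for 3 min across 48°C-58°C were pooled, brought to 0.5% NP-40 at 4°C and cleared at 21,000xg for 90 min. The supernatant was quantified by TMTpro 16plex LC-MS/MS with channel sums equalised.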

[7] = compound: CC1=C(SC2=C1C(=N[C@H](C3=NN=C(N32)C)CC(=O)N)C4=CC=C(C=C4)Cl)C; assay: as above
Procedure, shortened: as §2

[8] = compound: CC1=C2C(=CC=C1)N=C(N(C2=O)C3=CC=CC=C3C)CN4C=NC5=C(N=CN=C54)N; assay: as above
Procedure, shortened: as §2

[9] = compound: c1ccc([C@@H]2C[C@H]2NC2CCNCC2)cc1; assay: as above
Procedure, shortened: as §2

[10] = compound: Cc1sc2c(c1C)C(c1ccc(Cl)cc1)=N[C@@H](CC(=O)OC(C)(C)C)c1nnc(C)n1-2; assay: as above
Procedure, shortened: as §2

Measured: log2 fold change

ZFAND5 (UniProt O76080)
inactive: [1] -0.025 | [2] -0.21 | [3] -0.129 | [4] -0.024 | [5] 0.143

ANKRD44 isoform 2 (UniProt Q8N8A2)
inactive: [6] -0.032 | [7] -0.045 | [8] 0.019
active: [9] -1

ZC3H8 (UniProt Q8N5P1)
UniProt Q8N5P1, sequence (Q8N5P1 whole entry, looked up): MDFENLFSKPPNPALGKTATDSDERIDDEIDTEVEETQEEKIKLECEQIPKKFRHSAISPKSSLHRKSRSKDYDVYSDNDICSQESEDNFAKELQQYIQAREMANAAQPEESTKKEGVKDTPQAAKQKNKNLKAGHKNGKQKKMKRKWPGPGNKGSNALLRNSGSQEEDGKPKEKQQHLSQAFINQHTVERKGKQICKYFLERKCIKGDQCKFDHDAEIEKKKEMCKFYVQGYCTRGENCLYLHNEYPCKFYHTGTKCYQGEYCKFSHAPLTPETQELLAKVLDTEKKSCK
inactive: [1] 0.095 | [2] -0.089 | [3] -0.084 | [4] 0.091 | [5] 0

ABRACL (UniProt Q9P1F3)
UniProt Q9P1F3, sequence (Q9P1F3 whole entry, looked up): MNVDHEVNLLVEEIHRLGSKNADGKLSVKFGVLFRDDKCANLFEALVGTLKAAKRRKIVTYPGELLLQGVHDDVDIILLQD
inactive: [6] 0.052 | [7] -0.221 | [10] 0.054 | [9] 0.075

ADAR isoform 4 (UniProt P55265)
inactive: [6] -0.188 | [7] 0.116 | [8] 0.035 | [10] 0.005 | [9] 0.032

ZNF579 (UniProt Q8NAF0)
UniProt Q8NAF0, sequence (Q8NAF0 whole entry, looked up): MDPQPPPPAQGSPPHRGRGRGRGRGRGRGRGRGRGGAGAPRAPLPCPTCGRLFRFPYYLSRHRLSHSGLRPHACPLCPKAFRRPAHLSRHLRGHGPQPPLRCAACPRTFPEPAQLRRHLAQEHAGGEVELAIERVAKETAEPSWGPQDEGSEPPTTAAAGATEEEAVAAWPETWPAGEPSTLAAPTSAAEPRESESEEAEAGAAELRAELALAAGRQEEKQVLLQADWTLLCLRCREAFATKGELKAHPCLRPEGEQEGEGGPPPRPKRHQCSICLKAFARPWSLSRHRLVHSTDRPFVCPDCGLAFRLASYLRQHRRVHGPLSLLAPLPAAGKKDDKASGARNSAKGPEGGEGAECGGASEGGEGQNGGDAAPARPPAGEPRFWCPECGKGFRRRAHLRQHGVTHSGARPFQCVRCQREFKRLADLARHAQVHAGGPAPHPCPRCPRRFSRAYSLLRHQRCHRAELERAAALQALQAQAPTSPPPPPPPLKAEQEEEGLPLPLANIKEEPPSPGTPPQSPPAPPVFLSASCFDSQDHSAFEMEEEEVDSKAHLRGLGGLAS
inactive: [1] 0.05 | [2] -0.074 | [3] -0.025 | [4] 0.151 | [5] -0.147

YIPF4 (UniProt Q9BSR8)
inactive: [1] -0.027 | [2] 0.001 | [3] -0.019 | [4] 0.027 | [5] 0.046

ARHGAP25 isoform 4 (UniProt P42331)
inactive: [6] 0.013 | [7] 0.016 | [8] 0.012 | [10] -0.046 | [9] 0.035

ALDH3A1 (UniProt P30838)
inactive: [10] -0.209 | [9] -0.339

AP3D1 isoform 2 (UniProt O14617)
inactive: [8] -0.009 | [9] 0.061

ALG13 isoform 2 (UniProt Q9NP73)
inactive: [9] -0.109

ALKBH7 (UniProt Q9BT30)
inactive: [10] -0.012 | [9] -0.014

AP5B1 (UniProt Q2VPB7)
inactive: [6] 0.079 | [7] -0.023 | [10] -0.044 | [9] -0.003

ZCCHC9 (UniProt Q8N567)
inactive: [1] 0.173 | [2] -0.074 | [3] -0.202 | [4] 0.222 | [5] 0.023

ALKBH1 (UniProt Q13686)
inactive: [8] -0.036 | [10] -0.001 | [9] 0.051

ADD1 isoform 4 (UniProt P35611)
UniProt P35611, sequence (P35611 whole entry, looked up): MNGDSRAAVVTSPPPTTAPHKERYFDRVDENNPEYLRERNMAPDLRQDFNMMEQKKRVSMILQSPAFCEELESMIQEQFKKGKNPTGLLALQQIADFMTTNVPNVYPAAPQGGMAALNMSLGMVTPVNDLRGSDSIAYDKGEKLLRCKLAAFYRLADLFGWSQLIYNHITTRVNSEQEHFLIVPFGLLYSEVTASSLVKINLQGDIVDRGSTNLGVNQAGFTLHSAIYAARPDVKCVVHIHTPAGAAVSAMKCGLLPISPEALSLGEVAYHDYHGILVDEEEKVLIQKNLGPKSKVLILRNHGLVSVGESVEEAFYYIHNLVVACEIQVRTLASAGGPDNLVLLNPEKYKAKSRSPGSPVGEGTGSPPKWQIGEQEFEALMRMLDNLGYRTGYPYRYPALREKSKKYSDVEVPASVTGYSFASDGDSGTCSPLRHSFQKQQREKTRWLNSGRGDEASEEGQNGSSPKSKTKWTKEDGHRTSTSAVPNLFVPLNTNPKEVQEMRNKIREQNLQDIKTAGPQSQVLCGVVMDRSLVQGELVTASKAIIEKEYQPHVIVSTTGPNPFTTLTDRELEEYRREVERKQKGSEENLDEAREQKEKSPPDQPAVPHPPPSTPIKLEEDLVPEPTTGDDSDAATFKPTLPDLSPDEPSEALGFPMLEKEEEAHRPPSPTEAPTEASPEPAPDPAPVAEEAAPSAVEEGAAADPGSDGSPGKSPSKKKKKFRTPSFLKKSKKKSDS
inactive: [6] 0.22 | [7] 0.088 | [8] 0.12 | [10] -0.099 | [9] -0.571

ANXA2 (UniProt H0YL33)
inactive: [6] 0.079 | [7] -0.079 | [10] -0.135 | [9] 0.466

ALDH18A1 isoform 2 (UniProt P54886)
inactive: [8] 0.229 | [10] -0.068

ZNF622 (UniProt Q969S3)
inactive: [1] -0.028 | [2] 0.033 | [3] 0.073 | [4] -0.016 | [5] -0.049

YLPM1 (UniProt P49750)
inactive: [1] -0.092 | [2] 0.11 | [3] 0.104 | [4] 0.005 | [5] -0.052

ZBTB21 (UniProt Q9ULJ3)
inactive: [1] -0.215 | [2] -0.152 | [3] 0.058 | [4] 0.244 | [5] 0.006

AGPAT2 (UniProt O15120)
inactive: [8] -0.11 | [9] 0.034

AIF1L (UniProt Q9BQI0)
inactive: [6] 0.072 | [7] -0.031 | [10] 0.049 | [9] -0.022

ADAMTS5 (UniProt Q9UNA0)
inactive: [6] 0.032 | [7] 0.115 | [8] 0 | [10] -0.136
active: [9] -0.481

ANP32E isoform 3 (UniProt Q9BTT0)
UniProt Q9BTT0, sequence (Q9BTT0 whole entry, looked up): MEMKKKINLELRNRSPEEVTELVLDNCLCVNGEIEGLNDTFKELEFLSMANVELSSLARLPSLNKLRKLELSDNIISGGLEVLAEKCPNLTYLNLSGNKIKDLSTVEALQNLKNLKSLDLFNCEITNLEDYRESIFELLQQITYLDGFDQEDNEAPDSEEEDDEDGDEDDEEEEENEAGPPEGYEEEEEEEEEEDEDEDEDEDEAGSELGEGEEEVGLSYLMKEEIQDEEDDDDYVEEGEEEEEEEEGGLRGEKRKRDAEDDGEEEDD
inactive: [6] 0.003 | [7] 0.09 | [8] 0.015 | [9] -0.39

AIP (UniProt O00170)
inactive: [6] 0.012 | [7] -0.023 | [8] -0.006 | [10] 0.025 | [9] 0.125

ACAT1, A0A5F9ZHJ0
inactive: [9] -0.06

AMDHD2 (UniProt Q9Y303)
inactive: [8] 0.039 | [9] 0.095

ACLY isoform 2 (UniProt P53396)
inactive: [6] 0.099 | [7] -0.01 | [8] 0.023 | [9] -0.325

ZDHHC17 (UniProt Q8IUH5)
inactive: [1] 0.014 | [2] 0.062 | [3] -0.082 | [4] -0.039 | [5] -0.011

AGGF1 (UniProt Q8N302)
UniProt Q8N302, sequence (Q8N302 whole entry, looked up): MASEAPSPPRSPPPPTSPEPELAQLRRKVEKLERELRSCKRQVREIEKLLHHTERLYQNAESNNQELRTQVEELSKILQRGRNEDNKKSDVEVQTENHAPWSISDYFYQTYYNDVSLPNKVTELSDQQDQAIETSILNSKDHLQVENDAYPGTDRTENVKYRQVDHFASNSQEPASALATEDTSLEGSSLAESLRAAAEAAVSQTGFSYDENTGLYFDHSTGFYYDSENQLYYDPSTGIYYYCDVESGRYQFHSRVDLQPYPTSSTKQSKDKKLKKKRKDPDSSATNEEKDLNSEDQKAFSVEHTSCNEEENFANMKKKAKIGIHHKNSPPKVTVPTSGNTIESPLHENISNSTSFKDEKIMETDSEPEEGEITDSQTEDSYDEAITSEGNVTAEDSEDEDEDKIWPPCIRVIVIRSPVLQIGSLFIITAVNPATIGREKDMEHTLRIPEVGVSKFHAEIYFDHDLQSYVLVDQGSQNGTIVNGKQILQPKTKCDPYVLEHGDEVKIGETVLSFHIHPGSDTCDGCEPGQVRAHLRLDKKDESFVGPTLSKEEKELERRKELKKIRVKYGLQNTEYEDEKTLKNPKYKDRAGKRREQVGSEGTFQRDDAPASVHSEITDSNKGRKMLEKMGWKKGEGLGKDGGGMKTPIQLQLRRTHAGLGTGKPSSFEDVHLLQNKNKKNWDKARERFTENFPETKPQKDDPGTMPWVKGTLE
inactive: [6] 0.042 | [7] 0.049 | [8] 0.024 | [9] -0.149

ACYP2 (UniProt P14621)
UniProt P14621, sequence (P14621 whole entry, looked up): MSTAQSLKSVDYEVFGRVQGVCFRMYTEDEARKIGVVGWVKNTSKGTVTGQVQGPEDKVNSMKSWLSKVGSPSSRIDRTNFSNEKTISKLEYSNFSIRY
inactive: [6] -0.061 | [7] -0.032 | [8] 0.011 | [9] 0.118

ANKRD30A (UniProt Q9BXX3)
inactive: [6] -0.04 | [7] -0.051 | [10] -0.03 | [9] 0.064

YY1 (UniProt P25490)
inactive: [1] 0.013 | [2] -0.006 | [3] -0.033 | [4] -0.015 | [5] 0.084

ZW10 (UniProt O43264)
inactive: [1] -0.044 | [2] 0.044 | [3] 0.018 | [4] -0.004 | [5] 0

ZNF609 (UniProt O15014)
inactive: [1] 0.035 | [2] -0.008 | [3] 0.148 | [4] 0.14 | [5] 0.073

ZMYM1 (UniProt Q5SVZ6)
UniProt Q5SVZ6, sequence (Q5SVZ6 whole entry, looked up): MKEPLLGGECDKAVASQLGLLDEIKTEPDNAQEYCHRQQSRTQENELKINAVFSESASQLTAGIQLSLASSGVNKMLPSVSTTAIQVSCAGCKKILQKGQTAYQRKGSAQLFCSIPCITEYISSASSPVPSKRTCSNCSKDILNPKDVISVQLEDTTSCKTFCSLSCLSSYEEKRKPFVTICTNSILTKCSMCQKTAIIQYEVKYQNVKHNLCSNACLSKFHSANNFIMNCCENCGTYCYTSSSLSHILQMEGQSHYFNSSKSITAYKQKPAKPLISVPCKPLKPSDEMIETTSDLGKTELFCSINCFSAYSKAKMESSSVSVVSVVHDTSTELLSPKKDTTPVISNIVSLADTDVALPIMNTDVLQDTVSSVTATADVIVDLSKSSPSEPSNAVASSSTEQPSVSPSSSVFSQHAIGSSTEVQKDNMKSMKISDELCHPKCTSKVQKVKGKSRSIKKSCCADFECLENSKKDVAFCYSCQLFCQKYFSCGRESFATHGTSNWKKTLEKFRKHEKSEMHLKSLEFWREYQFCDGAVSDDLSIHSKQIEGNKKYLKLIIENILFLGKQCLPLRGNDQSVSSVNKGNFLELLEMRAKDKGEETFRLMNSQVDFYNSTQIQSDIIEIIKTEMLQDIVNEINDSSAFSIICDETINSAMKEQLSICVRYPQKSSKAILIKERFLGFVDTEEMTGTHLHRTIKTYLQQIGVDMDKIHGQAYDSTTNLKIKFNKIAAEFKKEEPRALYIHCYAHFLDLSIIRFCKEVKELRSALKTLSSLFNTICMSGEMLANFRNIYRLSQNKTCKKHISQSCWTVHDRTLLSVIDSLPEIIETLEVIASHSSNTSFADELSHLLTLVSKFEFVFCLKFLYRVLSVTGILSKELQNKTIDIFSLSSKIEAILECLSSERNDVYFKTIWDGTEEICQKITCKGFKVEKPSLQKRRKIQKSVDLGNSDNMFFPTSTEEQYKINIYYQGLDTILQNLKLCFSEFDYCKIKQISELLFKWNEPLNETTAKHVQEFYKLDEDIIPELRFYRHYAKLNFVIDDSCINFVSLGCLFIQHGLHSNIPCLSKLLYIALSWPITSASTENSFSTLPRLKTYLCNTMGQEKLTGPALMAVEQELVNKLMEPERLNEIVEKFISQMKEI
inactive: [1] 0.077 | [2] 0.082 | [3] -0.144 | [4] -0.012 | [5] -0.011

ZADH2 (UniProt Q8N4Q0)
inactive: [1] 0.012 | [2] -0.039 | [3] -0.076 | [4] -0.026 | [5] 0.008

YPEL5 (UniProt P62699)
inactive: [1] -0.066 | [2] 0.044 | [3] 0.016 | [5] -0.081

ZER1 (UniProt Q7Z7L7)
inactive: [1] 0 | [2] -0.007 | [3] 0.018 | [4] -0.064 | [5] -0.03

ZNF239 (UniProt Q16600)
inactive: [1] -0.17 | [2] -0.151 | [3] -0.06 | [4] -0.082 | [5] 0.06

ZFP91 (UniProt Q96JP5)
inactive: [1] -0.038 | [2] -0.221 | [3] -0.052 | [4] 0.096 | [5] 0.03

ZNF217 (UniProt O75362)
inactive: [1] -0.017 | [2] 0.048 | [3] 0.163 | [4] -0.003
active: [5] 0.306

ZFAND6 (UniProt Q6FIF0)
inactive: [1] 0 | [2] -0.015 | [3] 0.042 | [4] -0.143 | [5] 0.004

ZMYM3 (UniProt Q14202)
inactive: [1] -0.03 | [2] 0.055 | [3] -0.02 | [4] 0.043 | [5] 0.103

YWHAZ (UniProt P63104)
UniProt P63104, sequence (P63104 whole entry, looked up): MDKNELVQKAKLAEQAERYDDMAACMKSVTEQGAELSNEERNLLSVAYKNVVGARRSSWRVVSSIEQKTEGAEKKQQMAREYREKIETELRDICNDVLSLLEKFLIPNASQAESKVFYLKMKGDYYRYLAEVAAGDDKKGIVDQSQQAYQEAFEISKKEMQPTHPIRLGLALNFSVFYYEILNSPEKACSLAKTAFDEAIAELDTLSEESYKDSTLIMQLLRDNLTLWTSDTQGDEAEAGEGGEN
inactive: [1] -0.012 | [2] 0.035 | [3] -0.031 | [4] -0.033 | [5] -0.025

ZYG11B (UniProt Q9C0D3)
UniProt Q9C0D3, sequence (Q9C0D3 whole entry, looked up): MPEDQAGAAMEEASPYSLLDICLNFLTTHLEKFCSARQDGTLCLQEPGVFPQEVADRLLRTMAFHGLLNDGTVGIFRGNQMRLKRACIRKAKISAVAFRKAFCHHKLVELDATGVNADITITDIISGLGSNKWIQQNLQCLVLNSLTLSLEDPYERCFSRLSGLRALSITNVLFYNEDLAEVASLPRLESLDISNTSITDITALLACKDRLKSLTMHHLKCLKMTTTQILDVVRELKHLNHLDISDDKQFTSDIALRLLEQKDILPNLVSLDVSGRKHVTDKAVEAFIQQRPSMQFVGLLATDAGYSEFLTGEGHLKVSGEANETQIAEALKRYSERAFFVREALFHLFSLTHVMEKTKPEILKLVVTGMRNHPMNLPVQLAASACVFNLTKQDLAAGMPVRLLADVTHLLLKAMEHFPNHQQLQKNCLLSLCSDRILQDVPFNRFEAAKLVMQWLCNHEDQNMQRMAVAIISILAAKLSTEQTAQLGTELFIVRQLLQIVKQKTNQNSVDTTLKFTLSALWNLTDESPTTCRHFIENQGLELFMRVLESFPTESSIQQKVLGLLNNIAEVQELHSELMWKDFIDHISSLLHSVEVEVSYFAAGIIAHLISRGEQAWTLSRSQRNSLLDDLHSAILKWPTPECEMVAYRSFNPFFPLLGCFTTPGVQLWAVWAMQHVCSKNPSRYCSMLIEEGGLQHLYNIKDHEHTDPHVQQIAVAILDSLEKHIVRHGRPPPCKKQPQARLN
inactive: [1] 0.057 | [2] 0.086 | [3] 0.011 | [4] -0.02 | [5] 0.044

ZNF512 (UniProt Q96ME7)
inactive: [2] -0.117 | [5] -0.363

ZNF277 (UniProt Q9NRM2)
inactive: [1] -0.134 | [2] 0.028 | [3] -0.007 | [4] 0.286 | [5] 0

ZMAT2 (UniProt Q96NC0)
inactive: [1] 0.029 | [2] -0.025 | [3] -0.009 | [4] -0.042 | [5] -0.016

ZNF143 (UniProt P52747)
inactive: [1] 0.015 | [2] -0.013 | [3] -0.022 | [4] 0.064 | [5] 0.107

YWHAQ (UniProt P27348)
inactive: [1] -0.031 | [2] 0.009 | [3] -0.152 | [4] -0.089 | [5] -0.083

YBX1 (UniProt P67809)
inactive: [1] 0.105 | [2] -0.228 | [3] -0.143 | [4] 0.115 | [5] 0.052

YWHAZ (UniProt E7ESK7)
inactive: [1] 0.066 | [2] 0.009 | [4] 0.083 | [5] 0.052

ZRANB2 (UniProt O95218)
inactive: [1] -0.002 | [2] -0.073 | [3] -0.07 | [4] 0.021 | [5] 0.093

ZNF511 isoform 1 (UniProt Q8NB15)
inactive: [1] -0.015 | [2] -0.128 | [3] 0.064 | [4] -0.123 | [5] 0.102

YES1 (UniProt P07947)
inactive: [1] 0.025 | [2] -0.056 | [3] 0.126 | [4] -0.005 | [5] -0.038

ZNF580 (UniProt Q9UK33)
inactive: [3] -0.16 | [4] 0.029

YIPF6 (UniProt Q96EC8)
inactive: [1] 0.062 | [2] -0.04 | [3] 0.114 | [4] 0.103 | [5] 0.015

ZEB2 (UniProt O60315)
inactive: [1] -0.125 | [3] 0.137 | [4] 0.368
